PubChem BioAssay AID1159580 (chemical genetic matrix, 2015)
Several values for one entry are separate records, joined by “and”; a condition that tells them apart may be missing. Equal entries are not always repeated. Among all 5,500 compounds or so, about 2,000 (36%) were called active. Another 18% or so got no clear call; they are omitted. This is one part of the list. Unmarked numbers belong to inactive results. Rule as the data show it: active = normalized growth mostly below about 0.91 (no sharp cut-off); inconclusive = no clear call, values can overlap the other calls; inactive = mostly above about 0.92.

Test: chemical genetic growth profiling, strain panel (AID 1159580);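 also: tested at 20 µM; growth read once vehicle control cultures reached saturation at 30 °C; 1 = growth at the plate median or of vehicle wells; lower values mean less growth of the strain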
Conditions: S. cerevisiae deletion strains, growth OD

For `O=C1C=C(O)c2ccccc2C1=O`, the normalized growth (locus YAL013W, strain DEP1, stronger effect = lower value) was 0.969, the normalized growth (locus YAL021C, strain ccr4, stronger effect = lower value) was 0.905 (active) and the normalized growth (locus YAL026C, strain drs2, stronger effect = lower value) was 0.938. It also gave a normalized growth (locus YAL030W, strain snc1, stronger effect = lower value) of 0.959, a normalized growth (locus YBL061C, strain skt5, stronger effect = lower value) of 0.956 and a normalized growth (locus YBR009C, strain hhf1, stronger effect = lower value) of 0.948. For the same compound, the normalized growth (locus YBR021W, strain FUR4, stronger effect = lower value) was 1.05, the normalized growth (locus YBR023C, strain chs3, stronger effect = lower value) was 0.95 and the normalized growth (locus YBR171W, strain sec66, stronger effect = lower value) was 0.952. For the same compound, the normalized growth (locus YBR229C, strain ROT2, stronger effect = lower value) was 0.979, the normalized growth (locus YBR231C, strain swc5, stronger effect = lower value) was 0.932 and the normalized growth (locus YBR279W, strain paf1, stronger effect = lower value) was 0.953. The normalized growth (locus YCL011C, strain gbp2, stronger effect = lower value) was 0.925, the normalized growth (locus YCL016C, strain dcc1, stronger effect = lower value) was 0.95 and the normalized growth (locus YCL029C, strain bik1, stronger effect = lower value) was 0.971. For the same compound, the normalized growth (locus YCL061C, strain MRC1, stronger effect = lower value) was 0.93, the normalized growth (locus YCL069W, strain vba3, stronger effect = lower value) was 0.963 and the normalized growth (locus YCR088W, strain abp1, stronger effect = lower value) was 0.934. It also gave a normalized growth (locus YDL005C, strain med2, stronger effect = lower value) of 0.947, a normalized growth (locus YDL035C, strain GPR1, stronger effect = lower value) of 1.01 and a normalized growth (locus YDL040C, strain nat1, stronger effect = lower value) of 0.966. The normalized growth (locus YDL074C, strain BRE1, stronger effect = lower value) was 1.03, the normalized growth (locus YDL101C, strain DUN1, stronger effect = lower value) was 0.971 and the normalized growth (locus YDL134C, strain PPH21, stronger effect = lower value) was 0.968. It also gave a normalized growth (locus YDL185W, strain tfp1, stronger effect = lower value) of 0.907, a normalized growth (locus YDL192W, strain arf1, stronger effect = lower value) of 0.958 and a normalized growth (locus YDR001C, strain nth1, stronger effect = lower value) of 0.944. The normalized growth (locus YDR069C, strain doa4, stronger effect = lower value) was 0.912, the normalized growth (locus YDR101C, strain arx1, stronger effect = lower value) was 0.978 and the normalized growth (locus YDR137W, strain rgp1, stronger effect = lower value) was 0.683 (active). The normalized growth (locus YDR150W, strain NUM1, stronger effect = lower value) was 0.972, the normalized growth (locus YDR159W, strain sac3, stronger effect = lower value) was 0.802 (active) and the normalized growth (locus YDR162C, strain NBP2, stronger effect = lower value) was 0.882. The normalized growth (locus YDR195W, strain ref2) was 0.995, the normalized growth (locus YDR297W, strain sur2, stronger effect = lower value) was 0.931 and the normalized growth (locus YDR318W, strain mcm21, stronger effect = lower value) was 0.928. The normalized growth (locus YDR334W, strain swr1, stronger effect = lower value) was 0.884 (active), the normalized growth (locus YDR335W, strain msn5, stronger effect = lower value) was 0.94 and the normalized growth (locus YDR388W, stronger effect = lower value) was 0.966. The normalized growth (locus YDR392W, strain spt3, stronger effect = lower value) was 0.796, the normalized growth (locus YDR502C, strain sam2, stronger effect = lower value) was 0.941 and the normalized growth (locus YEL003W, strain gim4, stronger effect = lower value) was 0.925. For the same compound, the normalized growth (locus YEL037C, strain rad23, stronger effect = lower value) was 0.944, the normalized growth (locus YEL061C, strain CIN8 (second series), stronger effect = lower value) was 0.948 and the normalized growth (locus YEL061C, strain CIN8, stronger effect = lower value) was 0.966. For the same compound, the normalized growth (locus YER015W, strain faa2, stronger effect = lower value) was 0.94, the normalized growth (locus YER016W, strain bim1, stronger effect = lower value) was 0.957 and the normalized growth (locus YER110C, stronger effect = lower value) was 0.955. For the same compound, the normalized growth (locus YER111C, strain swi4, stronger effect = lower value) was 0.965, the normalized growth (locus YER155C, strain BEM2 (second series), stronger effect = lower value) was 0.954 and the normalized growth (locus YER155C, strain BEM2, stronger effect = lower value) was 0.957. The normalized growth (locus YER167W, strain BCK2, stronger effect = lower value) was 0.98, the normalized growth (locus YFR010W, strain ubp6, stronger effect = lower value) was 0.896 (active) and the normalized growth (locus YGL078C, strain dbp3, stronger effect = lower value) was 1.01. It also gave a normalized growth (locus YGL086W, strain mad1, stronger effect = lower value) of 0.976, a normalized growth (locus YGL167C, strain pmr1, stronger effect = lower value) of 0.948 and a normalized growth (locus YGL173C, strain kem1, stronger effect = lower value) of 0.942. It also gave a normalized growth (locus YGL227W, strain vid30, stronger effect = lower value) of 0.977, a normalized growth (locus YGL240W, strain doc1, stronger effect = lower value) of 0.89 and a normalized growth (locus YGL248W, strain PDE1, stronger effect = lower value) of 0.966. It also gave a normalized growth (locus YGL253W, strain hxk2, stronger effect = lower value) of 0.924, a normalized growth (locus YGR078C, strain PAC10, stronger effect = lower value) of 0.963 and a normalized growth (locus YGR135W, strain pre9, stronger effect = lower value) of 0.973. It also gave a normalized growth (locus YGR252W, strain gcn5, stronger effect = lower value) of 1.03, a normalized growth (locus YHR013C, strain ard1, stronger effect = lower value) of 0.963 and a normalized growth (locus YHR027C, strain rpn1, stronger effect = lower value) of 0.935. The normalized growth (locus YHR030C, strain SLT2, stronger effect = lower value) was 0.963 and 0.867, the normalized growth (locus YHR079C, strain IRE1 (second series), stronger effect = lower value) was 0.981 and the normalized growth (locus YHR079C, strain IRE1, stronger effect = lower value) was 0.774 (active). For the same compound, the normalized growth (locus YHR094C, strain hxt1, stronger effect = lower value) was 1, the normalized growth (locus YHR129C, strain ARP1, stronger effect = lower value) was 0.988 and the normalized growth (locus YHR142W, strain chs7, stronger effect = lower value) was 0.93. The normalized growth (locus YHR200W, strain rpn10, stronger effect = lower value) was 0.962, the normalized growth (locus YIL066C, strain RNR3, stronger effect = lower value) was 0.972 and the normalized growth (locus YIL073C, strain SPO22, stronger effect = lower value) was 0.992. For the same compound, the normalized growth (locus YIL125W, strain kgd1, stronger effect = lower value) was 0.962, the normalized growth (locus YIR030C, strain dcg1, stronger effect = lower value) was 0.972 and the normalized growth (locus YJL092W, strain hpr5, stronger effect = lower value) was 0.934. The normalized growth (locus YJL095W, strain BCK1 (second series), stronger effect = lower value) was 0.931, the normalized growth (locus YJL095W, strain BCK1, stronger effect = lower value) was 0.949 and 0.923 and the normalized growth (locus YJL115W, strain asf1, stronger effect = lower value) was 0.938. It also gave a normalized growth (locus YJL129C, strain trk1, stronger effect = lower value) of 0.967, a normalized growth (locus YJL134W, strain LCB3, stronger effect = lower value) of 0.967 and a normalized growth (locus YJL154C, strain vps35, stronger effect = lower value) of 0.933. The normalized growth (locus YJL164C, strain tpk1, stronger effect = lower value) was 0.913 (active), the normalized growth (locus YJL166W, strain qcr8, stronger effect = lower value) was 0.92 and the normalized growth (locus YJL168C, strain set2, stronger effect = lower value) was 0.955. It also gave a normalized growth (locus YJL187C, strain SWE1 (second series), stronger effect = lower value) of 0.957 and a normalized growth (locus YJL187C, strain SWE1, stronger effect = lower value) of 0.946.
